This is part of a sample that, as a whole, favours compounds with a hit. Of some 83,000 tested, about 20% had one in any assay.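 The test compound was applied at a single concentration to cells in 96-well plates for 48 hours, and percent growth was recorded.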 Activity calls are given as the source filed them. The calls were made as follows: active = growth percent below 10; inactive = the rest.
Tested on: HOP-92 NSCLC
Experiment: NCI-60 one-dose screen, 48 h (100 = growth as untreated, 0 = no growth, -100 = all killed)
Conditions: 10 µM unless noted

Compound | growth
O=C(CC1(O)C(=O)Nc2ccccc21)c1ccc(C(=O)NCC2CCC3(CC2)OOC2(CCCCC2)OO3)cc1 (configuration not stated) | -53.6% (active)
CCCOC(=O)N[C@H]1CCc2c(Br)c(OC)c(OC)c(OC)c2-c2ccc(SC)c(=O)cc21 | -3.98% (active)
Cc1cc(C)c(CBr)c(C)c1 | 87.5% (inactive)

Tested on: NCI-H522 lung
Experiment: as above
Conditions: 10 µM unless noted

Compound | growth
CCCC[C@H](NC(=O)[C@H]1CCCN1C)C(=O)N(C)[C@H](C[C@@H](OC(C)=O)c1nc(C(=O)N[C@@H](Cc2ccccc2)C[C@H](C)C(=O)OCC)cs1)C(C)C | -12.1% (active)
C[C@]12CC[C@H]3[C@@H](CC[C@]4(O)C[C@@H](O[C@@H]5O[C@H](CO)[C@@H](O[C@@H]6OC[C@@H](O)[C@H](O)[C@H]6O)[C@H](O)[C@H]5O)CC[C@]34C=O)[C@@]1(O)CC[C@@H]2C1=CC(=O)OC1 | -35.2% (active)
c1cc2c(c3c1CCNC3)OCO2 | 75.6% (inactive)
Fc1ccc2c(c1)c(-c1nc(-c3c[nH]c4ncccc34)cs1)cn2CCCCN1CCCCC1 | -87.2% (active)
O=C(Nc1ccncc1F)c1cn(CC2CC2)c2ccccc12 | 92.3% (inactive)
COP(=S)(N1CC1)N1CC1 | 103% (inactive)
C/C=C(\C)C(=O)O[C@@H]1C(O)[C@H]2OC(COC(=O)CCC(=O)CCCCCC[C@H](CCCCC)O[C@@H]3OC(C)[C@H](OC(C)=O)C(O)[C@H]3O2)[C@H]1OC(=O)/C=C/c1ccccc1 (some centres not stated) | 20.9% (inactive)
CCc1ccccc1[C@@H]1C[C@]2(C)CCO[C@@H]2OO1 | 104% (inactive)
CC(=O)O[C@H](C[C@H](C(C)C)N(C)C(=O)[C@@H](NC(=O)[C@H]1CCCCN1C)C(C)(C)C)c1nc(C(=O)N[C@@H](Cc2ccccc2)C[C@H](C)C(=O)O)cs1 | -24.7% (active)
COc1ccc(C(=O)c2cc(OC)c(OC)c(OC)c2)cc1OC(C)=O | 10.3% (inactive)
COc1ccc(N(CC(=O)NCCC[Te]c2ccccc2)C(=O)CNC(=O)OC(C)(C)C)cc1 | -0.481% (active)
COC(=O)[C@@H](C)C[C@H](Cc1ccccc1)NC(=O)c1csc([C@@H](C[C@H](C(C)C)N(C)C(=O)[C@@H](NC(=O)[C@H]2CCCCN2C)C(C)C)OC(C)=O)n1 | -31.7% (active)
CC[C@H](C)[C@@H]1OC(=O)C(C)(C)[C@H](O)[C@H](Cc2ccccc2)OC(=O)[C@H](C(C)C)OC(=O)[C@@H](NC(=O)c2cccc(NC=O)c2O)[C@@H](C)OC1=O | 38.9% (inactive)
NC(=O)CNc1ccc([As]=[As]c2ccc(NCC(N)=O)cc2)cc1 (configuration not stated) | 2.53% (active)
Fc1ccc2c(c1)c(-c1nc(-c3c[nH]c4ncccc34)cs1)cn2CCN1CCOCC1 | 44.5% (inactive)
O=C([O][Hg][CH2]C1COCC([CH2][Hg][O]C(=O)c2ccccc2)O1)c1ccccc1 (configuration not stated) | -53.3% (active)
O=[N+]([O-])CC(c1ccccc1Cl)c1c(-c2ccccc2)[nH]c2ccccc12 (configuration not stated) | -10.9% (active)

Compound | growth
CCn1c2ccccc2c2cc(C(=O)c3cccc4c3CCCN4)ccc21 | 115% (inactive)
COc1ccc(/C(C)=C(\c2ccc(OCCN3CCOCC3)cc2)c2ccc(OC(=O)Cc3ccccc3)cc2)cc1 | 94.9% (inactive)
Cc1cc(N(CCCl)CCCl)ccc1C=Nc1ccc(-c2csc(Cc3ccccc3)n2)cc1 | 69.7% (inactive)
O=C(CC1(O)C(=O)N(Cc2ccccc2)c2ccc(Cl)cc21)c1ccc(C(=O)NCC2CCC3(CC2)OOC2(CCCCC2)OO3)cc1 (configuration not stated) | -26.7% (active)
CCOC(=O)CCC(NC(=O)C(Cc1ccc(N(CCCl)CCCl)cc1)NC=O)C(=O)OCC (configuration not stated) | -67.6% (active)
COC(=O)[C@@H](C)C[C@H](Cc1ccccc1)NC(=O)c1csc([C@@H](C[C@H](C(C)C)N(C)C(=O)[C@@H](NC(=O)C23CC(NC(C)=O)(C2)C3)C2CC2)OC(C)=O)n1 | 2.4% (active)
COC(=O)[C@]12CCC(C)(C)C[C@H]1[C@H]1C(=O)C[C@@H]3[C@@]4(C)C[C@@]5(CC(C)(C)[C@@H]4CC[C@@]3(C)[C@]1(C)CC2)OO[C@@](C)(C(F)(F)F)O5 | 76.7% (inactive)
CNC(=O)Oc1ccc(N(C)C)cc1C(C)C | 92.2% (inactive)
COc1ccc(/C=C\c2cc(OC)c(OC)c(OC)c2)cc1OCC(=O)Nc1nc2ccc(C(F)(F)F)cc2s1 | -39.2% (active)
O=C(CC1(O)C(=O)N(Cc2ccccc2)c2ccc(F)cc21)c1ccc(C(=O)NCC2CCC3(CC2)OOC2(CCCCC2)OO3)cc1 (configuration not stated) | -43.1% (active)
c1cnc2[nH]cc(-c3csc(-c4cn(CCCCN5CCCCC5)c5ccccc45)n3)c2c1 | 98.5% (inactive)
COc1ccc(NC([Se])=NC23CC4CC(CC(C4)C2)C3)cc1 | -32.6% (active)
Clc1cccc(Cl)c1Cl | 65.1% (inactive)
C[C@]12CCc3sc(-c4ccccc4O)nc3C1=CC[C@@H]1[C@@H]2CC[C@]2(C)C(=O)CC[C@@H]12 | 99.3% (inactive)
O=C(CC1(O)C(=O)Nc2ccccc21)c1ccc(C(=O)NCC2CCC3(CC2)OOC2(CCCCC2)OO3)cc1 (configuration not stated) | 54.9% (inactive)
CCCOC(=O)N[C@H]1CCc2c(Br)c(OC)c(OC)c(OC)c2-c2ccc(SC)c(=O)cc21 | 8.5% (active)
Cc1cc(C)c(CBr)c(C)c1 | 90.2% (inactive)
